Assay results reported in PubChem BioAssay (NCATS).
Records with an inconclusive call do not appear. Unmarked numbers belong to inactive results. The source made the active and inactive calls. Calls follow the shape of the dose curve; as a rule, active = well fitted cell-killing curve with a large enough effect; inconclusive = small, poorly fitted or top-dose-only effect, or effect the other way; inactive = no such curve, though single readings can be large or run the other way.

Legend:
[1] = Quantitative High-Throughput drug screen in 47 multiple myeloma cell lines against the NCATS MIPE library collection: MM1R_ATCC cell viability assay (AID 1918981); also: nearly all actives have a fitted effect of over 35% in size; also: potency is read from the fitted curve at half-maximal effect
Procedure, shortened: (§1)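 MIPE 4.0 approved/investigational drugs; 500 cells/well; 48 h 37 °C humidified 5% CO2; CTG luminescence readout; DMSO = 100%, media = 0% viability.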

[2] = Quantitative High-Throughput drug screen in 47 multiple myeloma cell lines against the NCATS MIPE library collection: LP1_DSMZ cell viability assay (AID 1918982); also: nearly all actives have a fitted effect of over 35% in size; also: potency is read from the fitted curve at half-maximal effect
Procedure, shortened: as §1

[3] = Quantitative High-Throughput drug screen in 47 multiple myeloma cell lines against the NCATS MIPE library collection: KMS28PE_JCRB cell viability assay (AID 1918983); also: nearly all actives have a fitted effect of over 35% in size; also: potency is read from the fitted curve at half-maximal effect
Procedure, shortened: as §1

[4] = Quantitative High-Throughput drug screen in 47 multiple myeloma cell lines against the NCATS MIPE library collection: KMS34_JCRB cell viability assay (AID 1918985); also: nearly all actives have a fitted effect of over 40% in size; also: potency is read from the fitted curve at half-maximal effect
Procedure, shortened: as §1

[5] = Quantitative High-Throughput drug screen in 47 multiple myeloma cell lines against the NCATS MIPE library collection: OPM1_PLB cell viability assay (AID 1918989); also: nearly all actives have a fitted effect of over 40% in size; also: potency is read from the fitted curve at half-maximal effect
Procedure, shortened: as §1

[6] = Quantitative High-Throughput drug screen in 47 multiple myeloma cell lines against the NCATS MIPE library collection: SKMM1_PLB cell viability assay (AID 1919863); conditions: SKMM1 myeloma viability, CellTiter-Glo ATP, 48 h; viability: active compounds read low; also: nearly all actives have a fitted effect of over 35% in size; also: potency is read from the fitted curve at half-maximal effect
Procedure, shortened: as §1

[7] = Quantitative High-Throughput drug screen in 47 multiple myeloma cell lines against the NCATS MIPE library collection: XG6_PLB cell viability assay (AID 1919865); also: nearly all actives have a fitted effect of over 40% in size; also: potency is read from the fitted curve at half-maximal effect
Procedure, shortened: as §1

[8] = Quantitative High-Throughput drug screen in 47 multiple myeloma cell lines against the NCATS MIPE library collection: XG1_PLB cell viability assay (AID 1919866); also: nearly all actives have a fitted effect of over 35% in size; also: potency is read from the fitted curve at half-maximal effect
Procedure, shortened: as §1

[9] = Quantitative High-Throughput drug screen in 47 multiple myeloma cell lines against the NCATS MIPE library collection: VP6_DJ cell viability assay (AID 1919867); also: nearly all actives have a fitted effect of over 40% in size; also: potency is read from the fitted curve at half-maximal effect;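 as to viability (% of DMSO): 100% = DMSO-only wells and 0% = wells with media alone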
Procedure, shortened: as §1

[10] = Quantitative High-Throughput drug screen in 47 multiple myeloma cell lines against the NCATS MIPE library collection: UTMC2_PLB cell viability assay (AID 1919868); conditions: CellTiter-Glo ATP luminescence, 48 h; viability (% of DMSO control): at 45.8 µM (top of the series); also: nearly all actives have a fitted effect of over 55% in size; also: potency is read from the fitted curve at half-maximal effect;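 as to viability (% of DMSO control): 100% = DMSO-only wells and 0% = media-only wells without cells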
Procedure, shortened: as §1

[11] = Quantitative High-Throughput drug screen in 47 multiple myeloma cell lines against the NCATS MIPE library collection: PE2_PLB cell viability assay (AID 1919869); also: nearly all actives have a fitted effect of over 35% in size; also: potency is read from the fitted curve at half-maximal effect
Procedure, shortened: as §1

[12] = Quantitative High-Throughput drug screen in 47 multiple myeloma cell lines against the NCATS MIPE library collection: PCM6_Riken cell viability assay (AID 1919870); also: nearly all actives have a fitted effect of over 30% in size; also: potency is read from the fitted curve at half-maximal effect
Procedure, shortened: as §1

[13] = Quantitative High-Throughput drug screen in 47 multiple myeloma cell lines against the NCATS MIPE library collection: RPMI8226_ATCC cell viability assay (AID 1919871); also: nearly all actives have a fitted effect of over 30% in size; also: potency is read from the fitted curve at half-maximal effect
Procedure, shortened: as §1

[14] = Quantitative High-Throughput drug screen in 47 multiple myeloma cell lines against the NCATS MIPE library collection: OPM2_DSMZ cell viability assay (AID 1919872); also: nearly all actives have a fitted effect of over 30% in size; also: potency is read from the fitted curve at half-maximal effect
Procedure, shortened: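 qHTS of the MIPE 4.0 collection: 500 myeloma cells/well, 48 h drug exposure at 37C in 5% CO2, then CellTiter-Glo for 5 min at room temperature before luminescence reading.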

[15] = Quantitative High-Throughput drug screen in 47 multiple myeloma cell lines against the NCATS MIPE library collection: OCIMY5_PLB cell viability assay (AID 1918988); also: nearly all actives have a fitted effect of over 65% in size; also: potency is read from the fitted curve at half-maximal effect
Procedure, shortened: as §1

[16] = Quantitative High-Throughput drug screen in 47 multiple myeloma cell lines against the NCATS MIPE library collection: KMS11_JCRBsus cell viability assay (AID 1919873); also: nearly all actives have a fitted effect of over 50% in size; also: potency is read from the fitted curve at half-maximal effect
Procedure, shortened: as §1

[17] = Quantitative High-Throughput drug screen in 47 multiple myeloma cell lines against the NCATS MIPE library collection: U266_ATCC cell viability assay (AID 1919864); also: nearly all actives have a fitted effect of over 35% in size; also: potency is read from the fitted curve at half-maximal effect;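 as to viability (% of DMSO control): 0% = media-only wells without cells and 100% = DMSO-only wells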
Procedure, shortened: as §1

[18] = Quantitative High-Throughput drug screen in 47 multiple myeloma cell lines against the NCATS MIPE library collection: KMS28BM_JCRB cell viability assay (AID 1919874); also: nearly all actives have a fitted effect of over 35% in size; also: potency is read from the fitted curve at half-maximal effect
Procedure, shortened: as §1

[19] = Quantitative High-Throughput drug screen in 47 multiple myeloma cell lines against the NCATS MIPE library collection: L363_DSMZ cell viability assay (AID 1918984); also: nearly all actives have a fitted effect of over 40% in size
Procedure, shortened: as §1

[20] = Quantitative High-Throughput drug screen in 47 multiple myeloma cell lines against the NCATS MIPE library collection: OCIMY7_PLB cell viability assay (AID 1918987); conditions: OCI-MY7 myeloma viability, CellTiter-Glo ATP, 48 h; viability (% of DMSO): at 45.8 µM (top of the series); also: potency is read from the fitted curve at half-maximal effect; nearly all actives have a fitted effect of over 65% in size
Procedure, shortened: as §1

For `Cn1c(N2CCCCS2(=O)=O)nc(C(=O)NCc2ccc(F)cc2)c(O)c1=O`, the Potency [1] was “inactive”, the Potency [2] was “inactive” and the Potency [3] was “inactive”. For the same compound, the Potency [4] was “inactive”, the Potency [5] was “inactive” and the viability [6] was 112%. The Potency [7] was “inactive”, the Potency [8] was “inactive” and the Potency [9] was “inactive”. For the same compound, the viability (% of DMSO control) [10] was 149% (active), the Potency [11] was “inactive” and the Potency [12] was “inactive”. The Potency [13] was “inactive” and the Potency [14] was “inactive”.

In the case of `CC1(C)CCC(CN2CCN(c3ccc(C(=O)NS(=O)(=O)c4ccc(NCC5CCOCC5)c([N+](=O)[O-])c4)c(Oc4cnc5[nH]ccc5c4)c3)CC2)=C(c2ccc(Cl)cc2)C1`, the Potency [1] was 14.8 µM (active), the Potency [2] was 18.7 µM (active) and the Potency [3] was 16.6 µM (active). The Potency [4] was 16.6 µM (active), the Potency [15] was 0.0148 µM (active) and the Potency [5] was 5.26 µM (active). For the same compound, the Potency [6] was 20.9 µM (active), the Potency [11] was 16.6 µM (active) and the Potency [12] was 0.148 µM (active). For the same compound, the Potency [13] was 14.8 µM (active), the Potency [14] was 20.9 µM (active) and the Potency [16] was “inactive”.

With `O=C1c2c(O)cc(O)cc2O[C@H](c2cc(O)c(O)c(O)c2)[C@H]1O` the Potency [1] was 23.5 µM (active), the Potency [2] was 20.9 µM (active) and the Potency [3] was 20.9 µM (active). For the same compound, the Potency [4] was 11.8 µM (active), the Potency [15] was 13.2 µM (active) and the Potency [5] was “inactive”. The Potency [6] was 20.9 µM (active), the Potency [17] was 11.8 µM (active) and the Potency [10] was “inactive”. The Potency [11] was “inactive”, the Potency [12] was “inactive” and the Potency [14] was 18.7 µM (active). For the same compound, the Potency [18] was “inactive”.

In the case of `CC1(C)Cc2c(sc(NC(=S)NC(=O)c3ccccc3)c2C(=O)O)CO1`, the Potency [1] was “inactive”, the Potency [2] was “inactive” and the Potency [3] was “inactive”. The Potency [4] was “inactive”, the Potency [5] was “inactive” and the Potency [7] was 14.8 µM (active). The Potency [8] was “inactive”, the Potency [9] was 8.33 µM (active) and the Potency [10] was 20.9 µM (active). For the same compound, the Potency [12] was “inactive”, the Potency [13] was “inactive” and the Potency [16] was “inactive”. For the same compound, the Potency [18] was “inactive”.

For `O=C(CCc1ccc(O)cc1)c1c(O)cc(O)cc1O[C@@H]1O[C@H](CO)[C@H](O)[C@H](O)[C@H]1O`, the Potency [1] was “inactive”, the Potency [2] was “inactive” and the Potency [19] was “inactive”. The Potency [15] was “inactive”, the viability [6] was 101% and the Potency [17] was “inactive”. For the same compound, the Potency [8] was “inactive”, the Potency [11] was “inactive” and the Potency [13] was “inactive”. For the same compound, the Potency [14] was 9.35 µM (active).

With `O=C(Nc1ccccc1-c1cn2c(CN3CCNCC3)csc2n1)c1cnc2ccccc2n1` the Potency [1] was 20.9 µM (active), the Potency [2] was 23.5 µM (active) and the Potency [3] was 23.5 µM (active). For the same compound, the Potency [20] was 9.35 µM (active), the Potency [15] was 8.33 µM (active) and the Potency [5] was 8.33 µM (active). For the same compound, the Potency [6] was 4.69 µM (active), the Potency [17] was 11.8 µM (active) and the Potency [7] was 9.35 µM (active). For the same compound, the Potency [8] was 7.43 µM (active), the Potency [9] was 9.35 µM (active) and the Potency [11] was 8.33 µM (active). The Potency [13] was 20.9 µM (active), the Potency [14] was 23.5 µM (active) and the Potency [16] was 8.33 µM (active).

In the case of `CCN(CC)CCOc1ccc(C(=C(Cl)c2ccccc2)c2ccccc2)cc1`, the Potency [1] was “inactive”, the Potency [2] was “inactive” and the Potency [3] was “inactive”. For the same compound, the Potency [5] was “inactive”, the Potency [17] was 16.6 µM (active) and the Potency [14] was “inactive”. The Potency [18] was 10.5 µM (active).
